This is a sample that favours compounds with a hit; in the whole collection about 2% have one here.
Exocytosis inh: LAMP-1 surface exposure blockers, TALL-104 cells – cell-based, flow cytometry, MLPCN library, primary screen | TALL-104 LAMP-1 surface exposure; cells stimulated with thapsigargin and PMA | inhibition, % at 10 µM | 360,000 compounds, 0.66% hits | AID 651702, 2012;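 active means inhibition above about 55%, limit read from the data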
Rev-erbA mod: modulators of Rev-erb alpha DNA binding, primary screen, biochemical, FITC-DNA, fluorescence polarization, uHTS | Nuclear receptor subfamily 1 group D member 1 (Homo sapiens), P20393 | activity, % at 10 µM | Rev-erbα–FITC-DNA binding, 90 min | 370,000 compounds, 0.79% hits;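 active means activity above about 14%, limit read from the data; passing the limit was not always enough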;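 further: 0% = DMSO wells with 35 nM protein and 100% = DMSO wells with 750 nM protein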
ABCB6 inh 2: ABCB6 transporter inhibitors, primary screen, K562-ABCB6 cells, flow cytometry, MLPCN library; ATP-binding cassette sub-family B member 6 (Homo sapiens), Q9NP58; K562-ABCB6 porphyrin accumulation, 1 h; hits give low values; fluorescence ratio to DMSO, % at 10 µM; 360,000 compounds, 0.19% hits; AID 602162, 2011;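 active means fluorescence ratio to DMSO below 75%, the collection mean minus 3 SD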;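 further: signal is porphyrin accumulated inside mitochondria; 100% equals median channel fluorescence of DMSO control wells; lower ratio means ABCB6 inhibition with less porphyrin fluorescence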
PG9 binder: binders of HIV-1 gp120 antibody PG9, primary screen, biochemical, TR-FRET | HIV-1 gp120 / PG9 antibody interaction | TR-FRET gp120-PG9 antibody binding | inhibition, % at 6.7 µM | 360,000 compounds, 0.43% hits | AID 624416, 2012; in the data active means inhibition above about 8.5%
VLA-4 inh: inhibition in human VLA-4 binding assay, primary screen, VLA-4 allosteric modulator project, MLPCN library, flow cytometry, VLA-4 expressing cells; ligand binding flow cytometry; Integrin alpha-4 (Homo sapiens), P13612; inhibition, % (about 7 µM as worked out from the volumes in the protocol); 330,000 compounds, 0.2% hits; in the data active means inhibition above about 50%
PG9 binder conf: binders of anti-gp120 antibody PG9, confirmation, biochemical, TR-FRET; shares compounds with PG9 binder; TR-FRET PG9 antibody binding; inhibition, % at 6.7 µM; 1,500 compounds, 90% hits; in the data active means inhibition above about 9%
PGV04 Ab binding: binders of control antibody PGV04, counter-screen for PG9 antibody binder project, biochemical, TR-FRET, distinct HIV envelope site; shares compounds with PG9 binder; TR-FRET PGV04 antibody-gp120 binding; inhibition, % at 6.7 µM; 1,500 compounds, 95% hits; AID 651604, 2012; in the data active means inhibition above about 9.5%
PG9 bind DR: small-molecule binders of antibody PG9, dose response, biochemical, TR-FRET, HIV-1 gp120 antibody. 95 tested, under 10 active. AID 651848, 2012. TR-FRET PG9 antibody-gp120 binding inhibition. shares compounds with PG9 binder. IC50, µM; in the data active means IC50 below about 10 µM
PGV04 DR counter: binders of control antibody PGV04, dose response, counter-screen for PG9 antibody binder project, biochemical, TR-FRET, distinct HIV envelope site; TR-FRET binding to control antibody PGV04; 95 compounds, 20% hits; shares compounds with PG9 binder; AID 651937, 2012; IC50, µM
PG126 DR counter: binders of control antibody PG126, dose response, counter-screen for PG9 antibody binder project, biochemical, TR-FRET, distinct HIV envelope site; shares compounds with PG9 binder; 95 compounds, 20% hits; IC50, µM; TR-FRET binding to antibody PG126, counterscreen
Active calls of the source: *; i = inactive; . = no result shown. Unless noted, no stated cut-off is given here; in the data, active means IC50 below about 9 µM; inactive means the rest.

SMILES	Exocytosis inh	Rev-erbA mod	ABCB6 inh 2	PG9 binder	VLA-4 inh	PG9 binder conf	PGV04 Ab binding	others
CCCSc1ccc2nc(NC(=O)OC)[nH]c2c1	9	10	94	12*	22	25*	36*
COc1ccc(/C(O)=C2/C(=O)C(=O)N(CCCN(C)C)C2c2ccc(Cl)cc2)cc1OC (stereo not drawn)	0	2	103	13*	3	23*	30*
CON(C)S(=O)(=O)c1ccc2c(c1)N(Cc1ccc(C)cc1)C(=O)C1CCCN21 (stereo not drawn)	8	12	103	10*	7	19*	27*
CCSc1nnc(NC(=O)c2csc(C)c2)s1	-4	17	98	12*	3	19*	31*
CC(=O)c1ccc(NC(=O)CCc2nc3sc4c(c3c(=O)[nH]2)CCCC4)cc1	11	12	98	11*	0	23*	33*
COc1ccccc1NC(=O)c1ccc(NC(=O)Cc2n[nH]c(=O)c3ccccc23)cc1	-4	4	94	11*	3	12*	18*
COC(=O)c1cccc(Nc2cc(C)nc(-c3ccccc3O)n2)c1	-1	12	94	0	0	.	.
COC(=O)C1CN(Cc2ccccc2)CCS(=O)(=O)N1Cc1ccc(C(F)(F)F)cc1 (stereo not drawn)	.	8	.	.	.	.	.
CCN(CC)CCN(C(=O)/C=C/c1cccs1)c1nc2ccc(C)cc2s1	4	-1	93	1	13	.	.
Cc1ccc2nc(-c3ccc(NC(=O)CSc4nccc(=O)[nH]4)cc3)sc2c1	8	10	98	12*	-1	11*	36*
COc1ccc(NC(=O)c2c(NC(=O)CNCC(C)C)sc3c2CCC3)c(OC)c1	6	1	107	11*	11	9.9*	9.5*	PG9 bind DR=>67;PGV04 DR counter=i;PG126 DR counter=i
CCCC1Cc2c(sc3nc(SC)nc(N)c23)CO1 (stereo not drawn)	-2	24	107	16*	-6	18*	34*
CCn1c(CNC(=O)c2ccccc2Cl)cc2ccccc21	1	7	103	10*	3	24*	35*
O=C(NCc1ccccc1Cl)O[C@H]1CC[C@@]23CCCN2C(=O)CCC[C@H]3C1	.	-3	.	.	.	.	.
CCCCn1c(NC(=O)c2ccco2)c(S(=O)(=O)c2ccc(C)cc2)c2nc3ccccc3nc21	-1	-5	111	18*	.	21*	25*
Nc1c(C(=O)N2CCN(c3ccccc3)CC2)nnn1Cc1ccc(Cl)cc1	.	0	.	.	.	.	.
COC(=O)c1cc2c(c3c4cc(C)ccc4n(S(=O)(=O)c4ccc(C)cc4)c13)C(=O)N(C)C2	.	10	.	0	.	.	.
C[C@H]1CCCN1c1ccc2c(c1)O[C@@H]1CCN(C1)S2(=O)=O	.	4	.	.	.	.	.
COc1cccc(C2/C(=C(\O)c3ccc(OC)c(OC)c3)C(=O)C(=O)N2c2cc(C)on2)c1 (stereo not drawn)	1	1	148	14*	1	25*	34*
CC(=O)Oc1ccc(N(C(C)=O)S(=O)(=O)c2ccccc2)c2ccccc12	6	-2	79	1	.	.	.
Cc1ccc(C)c2nc(SCC(=O)NCc3cccs3)c(C#N)cc12	0	-4	90	1	-1	.	.
C[C@@H]1ON(C)[C@H]2C[C@H]3c4[nH]c5cccc(-c6ccccc6)c5c4CCN3C[C@@H]12	.	12	.	0	.	.	.
COc1ccc2nc(NC(=O)CSc3nc4ccccc4o3)sc2c1	-2	18	102	21*	0	27*	45*
Cc1cccc(C(=O)OCC(=O)c2ccc3c(c2)NC(=O)CO3)c1	-20	8	94	15*	1	16*	27*
Cc1ccc(C(=O)NCCNc2nc3cc(C)c(C)cc3cc2C)cc1	-5	17	95	8.9*	29	18*	22*
SMILES	Exocytosis inh	Rev-erbA mod	ABCB6 inh 2	PG9 binder	VLA-4 inh	PG9 binder conf	PGV04 Ab binding	others
CCN(Cc1cn(Cc2ccccc2)nn1)S(=O)(=O)c1ccc(N2CCCC2)cc1Br	.	9	.	.	.	.	.
COc1cccc(-c2cc(C(C)=O)c3n(c2=O)CCC3)c1OC	.	-1	.	.	.	.	.
Cc1ccc(S(=O)(=O)Nc2ccc(-c3nc4ccc(C)cc4s3)cc2)cc1	2	4	92	-1	-9	.	.
CC(=O)OCC(=O)[C@@]1(O)[C@@H](C)CC2C3CCC4=CC(=O)C=C[C@]4(C)[C@@]3(F)[C@@H](O)C[C@@]21C (stereo partly drawn)	.	-10	.	.	.	.	.
CCc1c(C)nc2ccc(Br)cc2c1SCCC#N	0	5	98	11*	-1	13*	20*
CCn1cc(CCC(=O)Nc2ccc(Oc3cccnc3)cc2)c2ccccc21	.	0	.	0	.	.	.
COc1ccc2[nH]c3c(=S)nc[nH]c3c2c1	-3	0	110	50*	0	26*	26*	PG9 bind DR=>67;PGV04 DR counter=>67;PG126 DR counter=>67
CC(=O)c1sc(C(C)(C)C)cc1NC(=O)c1ccccc1C(=O)O	-5	-4	104	48*	-6	57*	65*
